# Laboratory results taken from the supplement of paper PMC10127200.
# Counter-ions that a name gives are not always drawn.
# Tested on: OVCAR4
# Assay: Euclidean distance of Cell Painting phenotypic profile (signed KS, 77 features) to DMSO centroid (dimensionless distance); 5 or 10 uM (library dependent); higher = stronger phenotypic change vs DMSO (phenoactivity)
# Conditions: 48 h
# How it was run: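 Phenoactivity is defined as the Euclidean distance from a compound profile to the median vehicle profile. Each profile comprised 77 Harmony features, scored as signed Kolmogorov-Smirnov statistics versus same-plate vehicle wells, then plate-position corrected, correlation-weighted and replicate-averaged at the top dose. Five cancer lines and one healthy fibroblast line were exposed to library compounds for 48 h at 10 or 5 uM (0.1% DMSO final).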
row,Compound,Euclidean distance
1,CCCC(=O)OCOC(=O)C1=C(C)NC(C)=C(C(=O)OC)C1c1cccc(Cl)c1Cl (stereo not given) [Clevidipine Butyrate],1.78
2,COc1ccc(CNCc2cccc3ccccc23)cc1,1.04
3,CC[C@H](c1ccc(O)cc1)[C@@H](CC)c1ccc(O)cc1 [Hexestrol],1.06
4,CN[C@@H](C)C(=O)N[C@H](C(=O)N1CCC[C@H]1C(=O)Nc1snnc1-c1ccccc1)C1CCCCC1,3.41
5,O=C(O[C@@H]1C[C@@H]2C[C@H]3C[C@H](C1)N2CC3=O)c1c[nH]c2ccccc12 [Dolasetron Mesylate],1.22
6,CCC(C)n1ncn(-c2ccc(N3CCN(c4ccc(OCC5COC(Cn6cncn6)(c6ccc(Cl)cc6Cl)O5)cc4)CC3)cc2)c1=O (stereo not given) [Itraconazole],1
7,Cc1ccc(NC(=O)c2ccc(CN3CCN(C)CC3)cc2)cc1Nc1nc(-c2cccnc2)cs1 [Masitinib (AB1010)],2.08
8,Cn1cnc2c1c(=O)[nH]c(=O)n2C [Theobromine],0.9
9,NC(=O)c1cn(Cc2c(F)cccc2F)nn1 [Rufinamide],1.4
10,CN(C)C(=O)COC(=O)Cc1ccc(OC(=O)c2ccc(NC(=N)N)cc2)cc1 [Camostat Mesilate],1.71
11,COc1ccc2cc3[n+](cc2c1OC)CCc1cc2c(cc1-3)OCO2 [Berberine Sulfate],2.08
12,Cc1cnc(Nc2ccc(OCCN3CCCC3)cc2)nc1Nc1cccc(S(=O)(=O)NC(C)(C)C)c1,3.56
13,COc1cc2nccc(Oc3ccc(NC(=O)NC4CC4)c(Cl)c3)c2cc1C(N)=O [Lenvatinib (E7080)],1.33
14,CC(=O)N1C[C@H](O)C[C@H]1C(=O)O [Oxaceprol],1.28
15,Cc1nc(C#Cc2ccnc(Cl)c2)c(C)n1-c1ccc(OC(F)(F)F)cc1,1.2
16,CO/N=C(\C(=O)N[C@@H]1C(=O)N2C(C(=O)O)=C(CSc3nc(=O)c(O)nn3C)CS[C@H]12)c1csc(N)n1 [Ceftriaxone Sodium Trihydrate],0.926
17,CO[C@@H]1[C@@H](O[C@@H]2O[C@H](C)[C@@H](O[C@H]3C[C@@](C)(O)[C@@H](OC(=O)CC(C)C)[C@H](C)O3)[C@H](N(C)C)[C@H]2O)[C@@H](CC=O)C[C@@H](C)[C@@H](O)/C=C/C=C/C[C@@H](C)OC(=O)C[C@H]1OC(C)=O [Josamycin],1.06
18,OCCN1CCN(CCCN2c3ccccc3Sc3ccc(Cl)cc32)CC1 [Perphenazine],2.19
19,CS(=O)(=O)c1cccc(C[C@H](NC(=O)c2c(Cl)cc3c(c2Cl)CCN(C(=O)c2ccc4ccoc4c2)C3)C(=O)O)c1 [Lifitegrast],1.27
20,N#CC(=C(/N)Sc1ccccc1N)/C(C#N)=C(\N)Sc1ccccc1N,1.48

row,Compound,Euclidean distance
1,CNCc1cc(-c2ccccc2F)n(S(=O)(=O)c2cccnc2)c1 [Vonoprazan Fumarate (TAK-438)],0.89
2,CCN1CCN(Cc2ccc(Nc3ncc(F)c(-c4cc(F)c5nc(C)n(C(C)C)c5c4)n3)nc2)CC1 [Abemaciclib],3.89
3,Nc1nc2[nH]cnc2c(=S)[nH]1 [Thioguanine],2.12
4,CCC(=O)c1c(O)cc(O)cc1O [Flopropione],1.04
5,C[C@]12CCC(=O)C=C1CC[C@@H]1[C@@H]2[C@@H](O)C[C@@]2(C)[C@H]1CC[C@]2(O)C(=O)CO [Hydrocortisone],2.31
6,C[C@H](CS)C(=O)N1CCC[C@H]1C(=O)O [Captopril],0.714
7,FCOC(C(F)(F)F)C(F)(F)F [Sevoflurane],1.51
8,O=NN(CCCl)C(=O)NC1CCCCC1 [Lomustine],1
9,CC(C)[C@H]1CC[C@H](C(=O)N[C@H](Cc2ccccc2)C(=O)O)CC1 [Nateglinide],1.71
10,Cc1ccc(/C(=C\CN2CCCC2)c2cccc(/C=C/C(=O)O)n2)cc1 [Acrivastine],1.02
11,COCCCN1CCC(NC(=O)c2cc(Cl)c(N)c3c2OCC3)CC1 [Prucalopride Succinate],1.47
12,CN(C)Cc1c(C(=O)NCCOc2ccc(C(=O)NO)cc2)oc2ccccc12,3.47
13,Oc1c(Br)cc(Br)c2cccnc12 [Broxyquinoline],0.981
14,O=C(O)c1cc(=O)c2ccccc2o1 [Chromocarb],0.727
15,O=C1N=C(O)NC1(c1ccccc1)c1ccccc1 [Phenytoin sodium],1.27
16,Cc1c(Cn2c(C)nc3c(C(=O)O)cc(N4CCOCC4)cc32)cccc1C(F)(F)F,1.33
17,CCn1cc(C(=O)O)c(=O)c2cc(F)c(N3CCN(C)CC3)cc21 [Pefloxacin Mesylate Dihydrate],1.07
18,CCC(=O)O[C@@H](O[P@](=O)(CCCCc1ccccc1)CC(=O)N1C[C@H](C2CCCCC2)C[C@H]1C(=O)O)C(C)C [Fosinopril Sodium],1.23
19,CCCC(=O)Nc1ccc(OCC(O)CNC(C)C)c(C(C)=O)c1 (stereo not given) [Acebutolol HCl],1.34
20,Cc1c(-c2ccc(O)cc2)n(Cc2ccc(OCCN3CCCCCC3)cc2)c2ccc(O)cc12 [Bazedoxifene HCl],4.32
